From PubChem BioAssay (Tox21) come the findings set out here.

SMILES strings stand for the structures. Several values for one entry are separate records, joined by “and”; a condition that tells them apart may be missing. Equal entries are not always repeated. A structure can be active in one record and inactive in another. Activity calls are given as the source filed them. Unless noted, calls come from the whole dose curve; as a rule, active = well fitted curve in the direction sought with a large enough effect in the repeat runs; inconclusive = weak or mixed curves; inactive = no such curve, though single readings can be large; an effect the other way counts as inactive or inconclusive.

Experiment [1] in a line: qHTS assay to identify small molecule antagonists of the glucocorticoid receptor (GR) signaling pathway - cell viability counter screen (AID 720693; note: nearly all actives have a fitted effect of over 55% in size; note: potency is the fitted concentration of half-maximal effect). (In general: In qHTS, concentration-response curves come from the screen itself.)
Experiment [2] can be described thus: qHTS assay for identifying genotoxic compounds that show differential cytotoxicity against isogenic chicken DT40 cell lines with known DNA damage response pathways - wild type cell line (AID 743012). Note: nearly all actives have a fitted effect of over 60% in size. Note: potency is the fitted concentration of half-maximal effect. In outline: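 Wild-type DT40 cells (300/well) exposed to compounds for 40 hours at 37 C/5% CO2. Viability read by CellTiter-Glo luminescence after 30 min at room temperature.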

A short description of experiment [3]: qHTS assay for identifying genotoxic compounds that show differential cytotoxicity against isogenic chicken DT40 cell lines with known DNA damage response pathways - Rev3 mutant cell line (AID 743014). Note: nearly all actives have a fitted effect of over 55% in size. Note: potency is the fitted concentration of half-maximal effect.
Experiment [4] can be described thus: qHTS assay for identifying genotoxic compounds that show differential cytotoxicity against isogenic chicken DT40 cell lines with known DNA damage response pathways - Rad54/Ku70 mutant cell line (AID 743015). Note: nearly all actives have a fitted effect of over 60% in size. Note: potency is the fitted concentration of half-maximal effect.
Experiment [5] is described as follows: qHTS assay to identify small molecule antagonists of the androgen receptor (AR) signaling pathway - cell viability counter screen (AID 743033; note: nearly all actives have a fitted effect of over 45% in size; note: potency is the fitted concentration of half-maximal effect).
Experiment [6] in a line: qHTS assay to identify small molecule antagonists of the thyroid receptor (TR) signaling pathway - cell viability counter screen (AID 743064). Note: nearly all actives have a fitted effect of over 50% in size. Note: potency is the fitted concentration of half-maximal effect. The gist of the method: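 GH3.TRE-Luc rat pituitary cells carrying a TRE-luciferase reporter were treated with compound plus 1 nM T3 (final) for 23.5 h at 37 °C. Viability was then read in the same wells by CellTiter-Fluor fluorescence after a further 30 min.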

Experiment [7] in a line: qHTS assay to identify small molecule antagonists of the thyroid receptor (TR) signaling pathway (AID 743065). Note: nearly all actives have a fitted effect of over 55% in size. Note: potency is the fitted concentration of half-maximal effect. In outline:
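GH3.TRE-Luc rat pituitary cells (two TREs driving luciferase) were dosed with compound, then stimulated with 1 nM T3 (final) for 23.5 h at 37 C. ONE-Glo luminescence was the read-out, with CellTiter-Fluor fluorescence as the cytotoxicity counter-screen.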

The test system of experiment [8] is thyroid hormone receptor (rat, GH3 cells). Briefly: qHTS assay to identify small molecule agonists of the thyroid receptor (TR) signaling pathway (AID 743066; calls by dose curve; note: potency is the fitted concentration of half-maximal effect; for activation: % is set by controls: 0 for no effect and ±100 for the full control effect).
The target in experiment [9] is Estrogen receptor (Homo sapiens) (UniProt P03372). Put plainly: qHTS assay to identify small molecule antagonists of the estrogen receptor alpha (ER-alpha) signaling pathway (AID 743069; active = well fitted curve in the direction sought with a large enough effect in the signal ratio in the repeat runs, not every such curve was filed as active; inconclusive = weak or mixed curves, or effect the other way; inactive = no such curve, though single readings can be large or run the other way; the % refers to the signal ratio; note: potency is the fitted concentration of half-maximal effect). The gist of the method:
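HEK293 ER-alpha-UAS-bla GripTite cells, held overnight in 2% charcoal-stripped FBS, 5,000 cells/well, preincubated 4 h, then compound plus 17beta-estradiol for 18 h at 37C. Beta-lactamase read by LiveBLAzer B/G FRET substrate, 2 h at room temperature.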

Experiment [10] has the same target. Put plainly: qHTS assay to identify small molecule agonists of the estrogen receptor alpha (ER-alpha) signaling pathway (AID 743075; calls by dose curve; note: potency is the fitted concentration of half-maximal effect; for activation: % is set by controls: 0 for no effect and ±100 for the full control effect).
Experiment [11] shares this target. Briefly: qHTS assay to identify small molecule agonists of the estrogen receptor alpha (ER-alpha) signaling pathway using the BG1 cell line (AID 743079). For activation: % is set by controls: 0 for no effect and ±100 for the full control effect. Note: nearly all actives have a fitted effect of over 20% in size. Note: potency is the fitted concentration of half-maximal effect. The conditions noted are these: BG1Luc4E2 cells, ERE-luciferase agonist, 22 h; activation: at 70.3 µM (top of the series) unless noted.
Experiment [12] can be described thus: qHTS assay to identify small molecule antagonists of the estrogen receptor alpha (ER-alpha) signaling pathway using the BG1 cell line (AID 743080; calls by dose curve;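 note: BG1 cells stimulated with 17beta-estradiol alongside compound; nearly all actives have a fitted effect of over 25% in size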; note: potency is the fitted concentration of half-maximal effect). The gist of the method: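 BG1-Luc-4E2 cells (endogenous full-length ER-alpha, stable 4×ERE-luciferase) were starved 5 days in phenol-red-free medium with 10% charcoal-stripped FBS, plated 24 h, then given compound plus 17beta-estradiol for 21.5 h at 37 C; ONE-Glo luminescence read after 30 min.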

Experiment [13] can be described thus: qHTS assay to identify small molecule antagonists of the estrogen receptor alpha (ER-alpha) signaling pathway using the BG1 cell line - cell viability counter screen (AID 743081).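 Note: compound given together with 17beta-estradiol as the ER stimulus; nearly all actives have a fitted effect of over 45% in size.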 Note: potency is the fitted concentration of half-maximal effect.
Experiment [14] concerns the target Aromatase (Homo sapiens) (UniProt P11511). Briefly: qHTS assay to identify aromatase inhibitors (AID 743083). Note: nearly all actives have a fitted effect of over 55% in size. Note: potency is the fitted concentration of half-maximal effect.
The nature of experiment [15]: qHTS assay to identify small molecule antagonists of the estrogen receptor alpha (ER-alpha) signaling pathway - cell viability counter screen (AID 743074; calls by dose curve;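 note: HEK293 cells carrying ER-alpha-UAS-bla reporter stimulated with 17beta-estradiol; nearly all actives have a fitted effect of over 45% in size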; note: potency is the fitted concentration of half-maximal effect).
The nature of experiment [16]: qHTS assay to identify small molecule antagonists of the androgen receptor (AR) signaling pathway using the MDA cell line - cell viability counter screen (AID 743041; note: % is set by controls: 0 for no effect and ±100 for the full control effect; nearly all actives have a fitted effect of over 45% in size). The gist of the method: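 MDA-kb2 AR-luc cells (MMTV-luciferase, AR/GR responsive) treated with compounds plus R1881 agonist for 16 h at 37C. CellTiter-Fluor added at 15.5 h; fluorescence read after 30 min in the same wells.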

Experiment [17] concerns the target Androgen receptor (Homo sapiens) (UniProt P10275). Put plainly: qHTS assay to identify small molecule antagonists of the androgen receptor (AR) signaling pathway (AID 743035; active = well fitted inhibition curve with a large enough effect in the signal ratio in the repeat runs, not every such curve was filed as active; inconclusive = weak or mixed curves, or effect the other way; inactive = no such curve, though single readings can be large or run the other way; the % refers to the signal ratio; note: potency is the fitted concentration of half-maximal effect). In outline: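 HEK293 cells stably carrying UAS-beta-lactamase reporter, 2,000/well, given compounds plus R1881 agonist and incubated 16 h at 37C. LiveBLAzer B/G FRET substrate then added for 2 h at room temperature before fluorescence reading.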

The target is the same in experiment [18]. Put plainly: qHTS assay to identify small molecule agonists of the androgen receptor (AR) signaling pathway (AID 743036; active = well fitted activation curve with a large enough effect in the signal ratio in the repeat runs, with a control signal flat, not every such curve was filed as active; inconclusive = weak or mixed curves, or effect the other way; inactive = no such curve, though single readings can be large or run the other way; the % refers to the signal ratio; note: % is set by controls: 0 for no effect and ±100 for the full control effect). The gist of the method: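 HEK293 cells stably carrying a UAS-driven beta-lactamase reporter (GeneBLAzer AR-UAS-bla-GripTite) were plated at 2,000 cells/well, rested 4 h at 37C, then exposed to compounds in DMSO for 16 h. LiveBLAzer B/G FRET substrate was added for 2 h at room temperature; fluorescence read.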

Experiment [19] has the same target. Put plainly: qHTS assay to identify small molecule agonists of the androgen receptor (AR) signaling pathway using the MDA cell line (AID 743040; note: % is set by controls: 0 for no effect and ±100 for the full control effect; nearly all actives have a fitted effect of over 20% in size). Particulars: MDA-kb2 AR-luc cells, MMTV luciferase, 16 h; at 70.3 µM (top of the series); stronger effect = higher value. In outline: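 MDA-kb2 breast carcinoma cells carrying MMTV-luciferase (responsive to AR and GR), plated 5 h then treated 16 h with compounds at 37C, 0% CO2. Read-out was ONE-Glo luminescence after 30 min at room temperature.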

For experiment [20] the target is unchanged. Put plainly: qHTS assay to identify small molecule antagonists of the androgen receptor (AR) signaling pathway using the MDA cell line (AID 743042). In outline: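 MDA-kb2 breast carcinoma cells carrying MMTV-luciferase (AR/GR responsive) were co-treated with compounds and the agonist R1881 for 16 h at 37C. Inhibition read as ONE-Glo luminescence; CellTiter-Fluor fluorescence measured in parallel for cytotoxicity.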

Sequence of Aromatase (Homo sapiens) (P11511 whole entry, looked up): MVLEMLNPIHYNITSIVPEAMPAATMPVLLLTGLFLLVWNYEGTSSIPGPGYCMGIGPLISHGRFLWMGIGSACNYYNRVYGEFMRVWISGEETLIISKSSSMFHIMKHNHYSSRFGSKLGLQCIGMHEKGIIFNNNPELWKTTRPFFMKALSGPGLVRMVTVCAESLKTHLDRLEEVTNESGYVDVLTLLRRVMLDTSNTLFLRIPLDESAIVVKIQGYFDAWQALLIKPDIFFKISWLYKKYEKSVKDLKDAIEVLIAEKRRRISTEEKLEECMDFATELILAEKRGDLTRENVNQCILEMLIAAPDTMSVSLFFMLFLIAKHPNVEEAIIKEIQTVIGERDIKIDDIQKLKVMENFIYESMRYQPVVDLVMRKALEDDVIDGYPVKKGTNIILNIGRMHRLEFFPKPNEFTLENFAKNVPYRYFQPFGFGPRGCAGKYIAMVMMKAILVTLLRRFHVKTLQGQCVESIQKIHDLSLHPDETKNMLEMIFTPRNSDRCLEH
Sequence of Androgen receptor (Homo sapiens) (P10275 whole entry, looked up): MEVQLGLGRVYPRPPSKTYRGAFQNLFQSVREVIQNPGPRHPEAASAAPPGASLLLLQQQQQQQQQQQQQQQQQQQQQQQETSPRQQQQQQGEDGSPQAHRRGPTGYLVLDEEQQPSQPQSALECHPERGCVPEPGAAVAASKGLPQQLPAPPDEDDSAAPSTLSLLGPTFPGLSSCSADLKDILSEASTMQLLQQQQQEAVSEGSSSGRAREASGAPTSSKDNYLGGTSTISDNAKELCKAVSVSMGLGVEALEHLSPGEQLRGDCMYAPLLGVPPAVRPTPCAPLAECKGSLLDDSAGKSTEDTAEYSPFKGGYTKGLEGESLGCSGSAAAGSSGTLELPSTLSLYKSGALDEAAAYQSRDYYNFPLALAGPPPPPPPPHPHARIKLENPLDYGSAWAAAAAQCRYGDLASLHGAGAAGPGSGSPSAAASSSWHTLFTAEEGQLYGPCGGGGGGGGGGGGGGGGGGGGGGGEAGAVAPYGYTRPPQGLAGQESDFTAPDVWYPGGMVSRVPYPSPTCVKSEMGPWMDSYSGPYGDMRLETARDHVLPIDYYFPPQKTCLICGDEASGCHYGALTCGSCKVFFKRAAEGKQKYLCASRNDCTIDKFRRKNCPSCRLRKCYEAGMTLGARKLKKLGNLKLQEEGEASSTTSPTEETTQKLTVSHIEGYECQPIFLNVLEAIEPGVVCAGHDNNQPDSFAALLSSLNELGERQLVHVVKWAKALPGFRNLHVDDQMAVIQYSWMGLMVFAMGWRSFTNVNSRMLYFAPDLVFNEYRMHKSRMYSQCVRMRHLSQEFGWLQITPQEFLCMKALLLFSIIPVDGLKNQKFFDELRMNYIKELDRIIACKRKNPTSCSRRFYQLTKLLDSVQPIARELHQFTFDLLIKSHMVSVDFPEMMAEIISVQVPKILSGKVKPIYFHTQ
Sequence of Estrogen receptor (Homo sapiens) (P03372 whole entry, looked up): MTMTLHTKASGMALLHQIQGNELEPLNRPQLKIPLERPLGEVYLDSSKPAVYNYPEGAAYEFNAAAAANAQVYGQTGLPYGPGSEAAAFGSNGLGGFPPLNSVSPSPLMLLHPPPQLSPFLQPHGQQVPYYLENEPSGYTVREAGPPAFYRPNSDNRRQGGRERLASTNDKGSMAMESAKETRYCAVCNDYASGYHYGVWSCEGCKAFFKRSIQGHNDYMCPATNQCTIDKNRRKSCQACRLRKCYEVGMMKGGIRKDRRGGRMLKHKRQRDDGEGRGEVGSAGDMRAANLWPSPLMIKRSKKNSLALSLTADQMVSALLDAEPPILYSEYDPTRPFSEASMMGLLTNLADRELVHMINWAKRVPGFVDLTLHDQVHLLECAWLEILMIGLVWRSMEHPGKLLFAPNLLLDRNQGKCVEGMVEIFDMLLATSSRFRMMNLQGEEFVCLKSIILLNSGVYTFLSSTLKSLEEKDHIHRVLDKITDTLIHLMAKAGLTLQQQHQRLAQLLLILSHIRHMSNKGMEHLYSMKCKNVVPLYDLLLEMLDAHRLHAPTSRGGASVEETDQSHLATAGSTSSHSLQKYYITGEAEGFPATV

`ClCc1ccccn1`: the Potency entry in [1], in [2], in [3], in [4], in experiment [5] and in [6] was “inactive” throughout. In addition, the Potency result in [7], in experiment [8], in experiment [9], in experiment [10], in [11] and in [12] was “inactive” in each case. For the same molecule, the Potency entry in experiment [13] and in [14] was “inactive” throughout.
As to `CCCCCCCCCCCCCl`, the Potency entry in experiment [1], in experiment [2], in experiment [3], in experiment [4], in [5] and in experiment [6] was “inactive” throughout. Moreover, the Potency result in [7], in [8], in [9], in [15], in [12] and in experiment [13] was “inactive” throughout. In addition, the Potency result in experiment [14] was “inactive”. For the same molecule, the Potency in experiment [10] was 54.2 µM [activator] (active) and inactive; in experiment [11], 30.2 µM (active) and inactive.
As for `CC(C)(O)C#N`, the Potency result in experiment [1], in [2], in experiment [3], in [4], in experiment [5] and in [16] was “inactive” in each case. The Potency result in [6], in experiment [15], in experiment [13] and in experiment [14] was “inactive” throughout.
For the molecule `[CH3][Sn]([Cl])([Cl])[Cl]`, the Potency entry in experiment [1], in [2], in experiment [3], in [4], in experiment [5] and in experiment [16] was “inactive” throughout. The Potency entry in experiment [6], in experiment [15], in experiment [13] and in experiment [14] was “inactive” each time.
In the case of `Cl`, the Potency entry in [1], in experiment [4], in experiment [5], in experiment [6], in experiment [8] and in [15] was “inactive” throughout. Further, the Potency entry in [13] and in experiment [14] was “inactive” each time. In addition, the Potency entry in experiment [2] was “inactive and 54.5 µM (active)”; in experiment [3], “inactive and 48.6 µM (active)”.
Take `N#Cc1c(Cl)c(Cl)c(Cl)c(C#N)c1Cl`: the Potency in experiment [1] is 21.5 µM (active) and 21.9 µM (active); in experiment [2], 268 nM (active) and 122 nM (active); in experiment [3] it was 213 nM (active) and 172 nM (active); in experiment [4], 268 nM (active) and 154 nM (active); in experiment [5] it was 2.41 µM (active) and 1.55 µM (active); in [6] it was 847 nM (active) and 193 nM (active). Also, the Potency in experiment [9] is 3.4 µM [inconclusive] (active); in experiment [15], 42.8 µM (active) and 54.9 µM (active); in [10], 87.1 µM [inconclusive] (active); in experiment [13], 53.4 µM (active) and 61.1 µM (active); in experiment [14], 1.51 µM (active) and 969 nM (active).
Regarding `Cn1c(-c2ccccc2)cc(-c2ccccc2)[n+]1C`, the Potency entry in [1], in experiment [6], in experiment [8], in experiment [9], in experiment [10] and in experiment [13] was “inactive” in each case. Further, the Potency in [2] is 12.2 µM (active) and 1.37 µM (active); in experiment [3] it was 2.73 µM (active) and 864 nM (active); in experiment [4], 4.32 µM (active) and 2.43 µM (active); in experiment [12], 30.6 µM (active); in experiment [14] it was 54.4 µM (active) and 54.5 µM (active).
Take `C[C@]12CC[C@H]3[C@@H](CCC4=CC(=O)CC[C@@H]43)[C@@H]1CC[C@@H]2O`: the Potency entry in experiment [1], in experiment [3], in [5], in experiment [16], in experiment [6] and in [8] was “inactive” each time. In addition, the Potency entry in [15], in experiment [12], in [13] and in experiment [14] was “inactive” throughout. In addition, the Potency in [2] was 26.6 µM (active); in [7], 21.1 µM (active) and 13.3 µM (active) and 30.4 µM (active); in experiment [10], 1.34 µM [inconclusive] (active) and 268 nM [inconclusive] (active) and 243 nM [inconclusive] (active); in experiment [11] it was 106 nM (active) and 59.6 nM (active) and 108 nM (active).
As to `CNC(=S)S`, the Potency result in [1], in experiment [2], in experiment [3], in [4], in experiment [5] and in [6] was “inactive” each time. Also, the Potency result in experiment [9], in [15], in experiment [10], in experiment [11], in [12] and in experiment [13] was “inactive” in each case. Also, in [14], the Potency entry is “inactive”.
As for `OC(c1ccc(Cl)cc1)(c1cncnc1)c1ccccc1Cl` (configuration not stated), the Potency result in experiment [1], in [16], in experiment [6], in experiment [8], in experiment [15] and in [12] was “inactive” each time. Besides, the Potency result in experiment [13] was “inactive”. The Potency is 10.9 µM (active) in experiment [2]; 35 µM (active) and 6.86 µM (active) in experiment [3]; 49.4 µM (active) and 6.11 µM (active) in experiment [4]; 61.1 µM (active) in experiment [7]; 54.9 µM [inconclusive] (active) in [9]; 17.7 µM [activator] (active) and 61.6 µM [inconclusive] (active) in experiment [10]. The Potency in experiment [11] is 9.69 µM (active).
Consider `CC(C)Nc1ccc(Nc2ccccc2)cc1`, for which the Potency result in experiment [1], in experiment [8], in experiment [10] and in experiment [13] was “inactive” in each case. Moreover, the Potency was 5.96 µM (active) and 17.2 µM (active) and 12.2 µM (active) in [2]; 10.6 µM (active) and 12.1 µM (active) and 13.7 µM (active) in experiment [3]; 8.41 µM (active) and 15.3 µM (active) and 10.9 µM (active) in experiment [4]; 21.8 µM (active) and 49 µM (active) in [5]; 13.3 µM (active) and 30.6 µM (active) in experiment [6]; 11.9 µM (active) and 30.5 µM (active) and 17.2 µM (active) in experiment [7]. Moreover, the Potency was 48.8 µM (active) and 43.6 µM (active) in experiment [15]; 13.3 µM (active) and 27.2 µM (active) in [14].
As to `CC(C)(c1ccccc1)c1ccc(O)c(C(C)(C)c2ccccc2)c1`, the Potency was 21.7 µM (active) and 24.5 µM (active) in [1]; 21.5 µM (active) and 9.69 µM (active) in experiment [2]; 15.2 µM (active) and 8.63 µM (active) in experiment [3]; 13.6 µM (active) and 9.69 µM (active) in [4]; 48.5 µM (active) and 49 µM (active) in experiment [5]; 13.6 µM (active) and 12.2 µM (active) in [6]. The Potency in experiment [7] is 15.2 µM (active) and 13.7 µM (active); in experiment [8] it was 1.52 µM (active); in [15], 54.9 µM (active); in experiment [13], 60.6 µM (active) and inactive; in experiment [14], 60.6 µM (active). The Potency entry in [9] was “inactive”.
On to `COP(=S)(OC)Oc1ccc(Sc2ccc(OP(=S)(OC)OC)cc2)cc1`, for which the Potency entry in [1], in experiment [18], in [16], in experiment [6], in [7] and in experiment [8] was “inactive” throughout. Also, the Potency result in experiment [15], in experiment [10], in [13] and in experiment [14] was “inactive” throughout. Also, the Potency in [2] is 29.8 µM (active) and 68.6 µM (active); in experiment [17], 54.9 µM (active); in [20] it was 61.1 µM (active); in experiment [9] it was 21.9 µM [inconclusive] (active); in experiment [12] it was 29.8 µM (active). For the same molecule, the activity change in experiment [19] was -9.3% (inactive) and -9.83% (inactive).
